# Test results: PubChem BioAssay AID2796 (The Scripps Research Institute Molecular Screening Center, 2010)
# Hit rate of the full screen: of about 320,000 compounds, about 8,000 (2.5%) were called active. Only a selection was taken, and actives are over-represented in it overall. Values without a mark were called inactive. Cut-off read from the data, not from the text of the source: active = activation above about 47%; inactive = the rest.
# Target: Aryl hydrocarbon receptor (Homo sapiens) (UniProt P35869)
# Test: AHR activators, primary screen, cell-based, luminescence, luciferase reporter, human (AID 2796);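 note: 0% = vehicle wells and 100% = reference agonist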
# Conditions: AHR-responsive luciferase reporter cells, at 5 µM, active compounds read high
# Chain of Aryl hydrocarbon receptor (Homo sapiens) (P35869 whole entry, looked up): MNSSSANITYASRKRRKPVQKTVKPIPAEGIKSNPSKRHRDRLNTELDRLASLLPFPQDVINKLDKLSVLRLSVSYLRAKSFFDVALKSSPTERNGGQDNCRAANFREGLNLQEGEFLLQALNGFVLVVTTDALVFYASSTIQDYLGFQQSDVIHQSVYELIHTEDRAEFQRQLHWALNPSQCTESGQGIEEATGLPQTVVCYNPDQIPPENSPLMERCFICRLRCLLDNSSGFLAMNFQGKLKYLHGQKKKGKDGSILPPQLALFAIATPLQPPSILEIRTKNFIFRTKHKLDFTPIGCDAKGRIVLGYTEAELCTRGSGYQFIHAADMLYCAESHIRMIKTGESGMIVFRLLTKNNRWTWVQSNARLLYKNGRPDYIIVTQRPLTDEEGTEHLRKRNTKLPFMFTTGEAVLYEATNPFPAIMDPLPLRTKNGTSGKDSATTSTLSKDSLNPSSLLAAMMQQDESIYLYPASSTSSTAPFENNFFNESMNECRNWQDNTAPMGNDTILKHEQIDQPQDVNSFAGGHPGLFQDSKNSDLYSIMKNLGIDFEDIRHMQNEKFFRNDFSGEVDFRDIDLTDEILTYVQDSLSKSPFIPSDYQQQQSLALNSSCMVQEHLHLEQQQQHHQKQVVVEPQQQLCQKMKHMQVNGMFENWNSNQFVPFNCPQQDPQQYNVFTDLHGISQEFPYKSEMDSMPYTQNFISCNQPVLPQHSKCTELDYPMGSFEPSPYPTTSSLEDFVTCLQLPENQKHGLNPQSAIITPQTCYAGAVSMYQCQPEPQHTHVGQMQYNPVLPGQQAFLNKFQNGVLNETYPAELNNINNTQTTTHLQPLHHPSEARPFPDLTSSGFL
row,Compound,activation
1,Nc1cccc(-c2cc(-c3ccccc3)nc(-c3cccc(N)c3)n2)c1,27.6%
2,COc1ccc(N(CC(=O)NC2CCCCC2)C(=O)CNC(=O)c2ccco2)c(OC)c1,0.47%
3,CCN(CC)S(=O)(=O)c1ccc(Cl)c(C(=O)NC(C)C(c2cccs2)N2CCCC2)c1 (centres undefined),1.85%
4,O=C(Oc1c(-c2ccco2)oc2ccccc2c1=O)c1cccnc1,2.09%
5,C/C(=N\Nc1nc(N2CCOCC2)nc(N2CCOCC2)n1)c1ccc([N+](=O)[O-])cc1,0.4%
6,C/C(=N\Nc1ncc(Cl)cc1Cl)c1cccs1,1.11%
7,COC(C(=O)Nc1ccc(S(=O)(=O)Nc2ccc(C)c(C)c2)cc1)c1ccccc1 (centres undefined),-0.6%
8,S=C(NCCc1ccccc1)Nc1ccccc1,1.89%
9,Cc1cc(=O)oc2c1c(C)nn2-c1ccc(Cl)cc1,58% (active)
10,COc1ccc(C(=O)NC(=S)N2CCNC(=O)C2CC(=O)OC(C)C)cc1 (centres undefined),5.47%
11,COc1ccc(NC(=O)c2cc([N+](=O)[O-])ccc2NC(=O)CNC2CCCCC2C)c(OC)c1 (centres undefined),47.4% (active)
12,CC(C)(C)C(=O)NCCCNc1ccc([N+](=O)[O-])cc1,2.34%
13,COc1ccc(C(=O)N/N=C(\C)CC(=O)Nc2ccc(Cl)cn2)cc1,13.8%
14,CCn1c2ccccc2c2cc(NC(=O)COC(=O)c3ccccc3Br)ccc21,62.5% (active)
15,CC[n+]1cc(C)ccc1/C=C/c1ccc(N(C)C)cc1,-0.11%
16,COc1ccc(CNc2nc(NCc3ccc(OC)cc3)c3ncn(C4CCCC4)c3n2)cc1,5.12%
17,NS(=O)(=O)c1ccc(N=Cc2ccc(Br)s2)cc1,3.54%
18,COc1ccc([N+](=O)[O-])cc1NC(=O)CC1SC(=Nc2cccc(C)c2C)N(/N=C(\C)c2ccc(C)cc2)C1=O (centres undefined),2.69%
19,O=C(CCc1nc(-c2ccccc2)no1)Nc1cccc(C(=O)NC2CC2)c1,0.82%
20,Cc1cc(C)nc(Nc2ncn[nH]2)n1,2.66%
21,Cc1c(CN2CCC(CO)(CCOc3ccccc3)CC2)[nH]c2ccc(Cl)cc12,6.78%
22,O=C(Nc1nc2ccccc2s1)c1ccc2c(c1)OCO2,6.38%
23,O=c1ccnc(Nc2ccc(Cl)cc2)[nH]1,2.65%
24,CN1CCN(C(=O)c2cnn(-c3ccccc3)c2NC(=O)c2ccc([N+](=O)[O-])cc2)CC1,4.36%
25,CCOC(=O)c1cc2ccccc2n1CC(=O)c1ccccc1,24%

row,Compound,activation
1,CCN1CCCC1CNC(=O)c1cc2c(=O)n(C)c3ccccc3c2n1C (centres undefined),3.13%
2,O=C(NNS(=O)(=O)c1ccc(F)cc1)C1CCCCC1,-0.99%
3,Cc1[nH]n(-c2ccccc2)c(=O)c1/C=N/NC(=O)c1ccoc1C,24.8%
4,COc1ccccc1NC(=O)Nc1nnc(Cc2ccc(F)cc2)s1,59.8% (active)
5,COc1cccc(/C=C/C(=O)Nc2ccc3c(c2)OCCO3)c1,-3.92%
6,O=C(COc1ccc(Cl)cc1)Nc1ccccc1CO,62.6% (active)
7,CCCCOc1ccc(NC(=O)CSCC(=O)OCC)cc1,-0.97%
8,COc1cc(Cl)ccc1OCc1cc(C(=O)N2CC[C@@H]3CCCC[C@H]3C2)no1,6.28%
9,O=C(COC(=O)c1cccnc1Cl)NC(=O)NC1CCCCC1,-1.66%
10,CN(C(=O)CSc1nncc2ccccc12)C1CCCCC1,8.04%
11,COC(=O)c1sccc1NC(=S)Nc1ccc(C)cc1,1.83%
12,Cc1ccc(S(=O)(=O)N(CC(=O)Nc2cccc([N+](=O)[O-])c2)Cc2ccc(Cl)cc2)cc1,6.55%
13,COc1ccc(OC)c(CNC(=O)CCc2nc(-c3cccs3)no2)c1,61.3% (active)
14,O=C(Nc1ccc(Br)c2cccnc12)c1ccc(Cn2cc([N+](=O)[O-])cn2)o1,52% (active)
15,COc1cc(OC)cc(-c2sc3ccc(OC)cc3c2-c2ccc3cc[nH]c3c2)c1,13%
16,COc1ccc(N2C(=O)c3cccc4cccc(c34)C2=O)nn1,65% (active)
17,C#CCSc1nnc(-c2sc3ccccc3c2Cl)o1,89.2% (active)
18,Cc1c(NC(=O)c2coc(=O)c(Br)c2)c(=O)n(-c2ccccc2)n1C,0.64%
19,CCc1ccc(OCC(=O)OC(C)C(=O)NC2CC2)cc1 (centres undefined),-4.56%
20,COc1ccc(S(=O)(=O)N2CCC(C(=O)NCc3ccco3)CC2)cc1C,0.76%
21,CCn1c2ccccc2c2cc(NC(=O)C/C(C)=N/NC(=O)c3ccccc3N)ccc21,95.2% (active)
22,O=C(Nc1ccccc1C(=O)NCCCn1ccnc1)c1ccc(Cl)cc1Cl,20.3%
23,CCOc1ccc(NC(=O)CCS(=O)(=O)c2ccc3c(c2)CCCN3C(=O)CC)cc1,4.35%
24,NS(=O)(=O)c1ccc2nc(NC(=O)CS(=O)(=O)c3ccc(F)cc3)sc2c1,8.79%
25,COCC(=O)Nc1c(C(=O)N2CCCC2)oc2ccccc12,74.5% (active)

row,Compound,activation
1,CCOC(=O)C1CCN(C(=O)C2CCCN(S(=O)(=O)c3ccc(OC)c(Cl)c3)C2)CC1 (centres undefined),1.31%
2,COc1ccc(-c2ccc3nnc(SCC(=O)Nc4ccc(NC(C)=O)cc4)n3n2)cc1,3.13%
3,CCc1nc(Nc2ccc3nccnc3c2)c2oc3ccccc3c2n1,85.3% (active)
4,OC(COc1ccc(CN2CCSCC2)cc1)CN1CCCCC1 (centres undefined),-1.38%
5,Cc1cc(OC(=O)c2ccc(Cl)cc2)cc(=O)n1C,-0.96%
6,CCn1c(=N)n(CC(=O)c2cccc(OC)c2)c2ccccc21,50.3% (active)
7,COc1ccc(OC)c(-c2csc(-c3cccs3)n2)c1,121% (active)
8,COc1ccc(NC(=O)CN(C)CC(=O)Nc2cccc(C(F)(F)F)c2)cc1,0.79%
9,COc1ccc(-c2cc(-c3ccc(N)cc3)nc(N)c2C#N)cc1OC,79.4% (active)
10,CCOC(=O)C1=C(C)N=C2c3ccccc3C(=O)C2C1c1ccc(Br)cc1 (centres undefined),3.41%
11,CCOc1ccc(NS(=O)(=O)c2ccc(Cl)c(C(=O)N(C)Cc3cccnc3)c2)cc1,-0.23%
12,O=C(/C=C/c1ccccc1)N/C(=C/c1ccccc1)C(=O)Nc1ccccc1O,74.4% (active)
13,CCOCCCNC(=O)C(NC(=O)CNC(=O)c1ccccc1)c1ccc(C)cc1 (centres undefined),0.56%
14,C/C(=N\Nc1ncc(Cl)cc1Cl)c1ccc(S(=O)(=O)NCc2ccco2)cc1,29.9%
15,O=C(N/N=C/c1cccc(Br)c1)c1ccc(N2CCCC2=O)cc1,-0.14%
16,CC(NC(=O)COC(=O)Cn1cc(C(F)(F)F)ccc1=O)c1ccccc1 (centres undefined),-0.22%
17,COc1ccc(C(=O)COC(=O)c2ccc3ccccc3n2)cc1,2.48%
18,O=C(Nc1ccc2oc(-c3ccc4ccccc4c3)nc2c1)c1cccs1,33.5%
19,CSc1nc(C)nc2c1c(=O)n(C)c(=O)n2C,7.77%
20,O=C(c1c(F)cccc1Cl)N1CCN(S(=O)(=O)c2ccc3c(c2)OCCCO3)CC1,-0.63%
21,CC(C)C(NC(=O)OCc1ccccc1)C(=O)OCC(=O)N1C(C)CCCC1C (centres undefined),2.02%
22,Cc1ccc(C)c(S(=O)(=O)N2CCCOC2CNC(=O)C(=O)NC2CCCCC2)c1 (centres undefined),2.26%
23,Cc1ccc(SCC2=NNC(=O)C2)cc1,-1.28%
24,CCOC(=O)c1ccc(NC(=O)c2ccc(NC(=O)C3CCCO3)cc2)cc1 (centres undefined),3.91%
25,COc1ccc(/C=N/n2nnnc2N)cc1OC,9.89%

row,Compound,activation
1,Clc1ccc(Cl)c(Oc2ccc(Oc3nc(Cl)ccc3Cl)cc2)n1,-1.7%
2,CCCNC(=O)c1ccc(N2CCC3(CC2)CC(c2cccc(Br)c2)=NO3)c(NC(=O)c2ccco2)c1,-6.12%
3,COc1ccc(CNC(=O)CNC(=O)c2sc3ccccc3c2Cl)cc1OC,-3.5%
4,COc1ccc(CN2CCN(Cc3cn(C)nc3-c3ccccc3)CC2CCO)c(C)c1C (centres undefined),2.04%
5,COCC(C)n1c(C)cc(C(=O)CSc2cc(C)c3ccccc3n2)c1C (centres undefined),43.7%
6,CCc1cccc(C)c1NS(=O)(=O)c1cc(Br)cnc1N,3.17%
7,O=C(Cc1nc2ccccc2[nH]c1=O)c1ccc(Cl)cc1,57.9% (active)
8,COc1ccc(C)cc1Nc1nc(C)nc2c1oc1ccccc12,13.4%
9,Cc1ccc(S(=O)(=O)N2CCOCC2)cc1NC(=O)COC(=O)c1cnccn1,0.82%
10,Cc1cc(C)cc(NC(=S)NCc2ccc(F)cc2)c1,4.28%
11,O=C(NCCNc1ccc([N+](=O)[O-])cc1Cl)c1ccccc1F,-0.69%
12,Cc1cc(Cl)ccc1OCCCC(=O)Nc1cccc(-n2cnnn2)c1,2.58%
13,O=C(NNC(=O)c1cc2c(s1)CCCC2)c1ccccc1,4.72%
14,Cc1nnc(SCC(=O)Nc2cccc(N)c2)n1-c1ccccc1,7.29%
15,O=C(c1ccc(-c2ccccc2)cc1)C1CCCN(C(=O)c2cncs2)C1 (centres undefined),37.6%
16,CCc1ccc(C(=O)OCC(=O)NCC(F)(F)F)cc1,1.13%
17,CS(=O)(=O)c1ccc2nnn(OCC(=O)Nc3cccc(C#N)c3)c2c1,5.17%
18,CC(=O)c1cc(NC(=O)c2ccccc2)c(=O)oc1/C=C/N(C)C,60.3% (active)
19,O=C(Cn1cncn1)N/N=C/c1c2ccccc2cc2ccccc12,84.8% (active)
20,Cc1c(C)c(C)c2[nH]c(=S)[nH]c2c1C,52.1% (active)
21,O=C(Nc1ccc(N2CCCCC2)cc1)c1cc(S(=O)(=O)N2CCOCC2)ccc1F,0.49%
22,Cc1nc(SCC(=O)NC2CCCCC2C)c(C#N)c(C)c1C (centres undefined),-1.86%
23,Nc1nnnn1/N=C/c1cccc(Br)c1,0.74%
24,O=C(Nc1ccc(C(=O)O)cc1)/C(=C\c1ccccc1)NC(=O)c1ccc(Br)cc1,-2.04%
